Source: PubChem BioAssay (National Center for Advancing Translational Sciences (NCATS))
SARS PLpro yeast: SARS-CoV PLP inhibition in yeast; S. cerevisiae expressing SARS-CoV PLpro, growth rescue; 330,000 tested, 0.19% active; Potency, µM (doses to about 32.9 µM), usual class: activators; calls by dose curve; further: nearly all actives have a fitted effect of over 55% in size
AmpC inh no detg: AmpC beta-lactamase inhibition without detergent | AmpC nitrocefin hydrolysis, absorbance 480 nm, 0.0001% Triton | Potency, µM (doses to about 57.1 µM), most hits filed as inhibitors | 330,000 tested, 0.52% active; further: nearly all actives have a fitted effect of over 20% in size
Target sequence (P00811 whole entry, looked up): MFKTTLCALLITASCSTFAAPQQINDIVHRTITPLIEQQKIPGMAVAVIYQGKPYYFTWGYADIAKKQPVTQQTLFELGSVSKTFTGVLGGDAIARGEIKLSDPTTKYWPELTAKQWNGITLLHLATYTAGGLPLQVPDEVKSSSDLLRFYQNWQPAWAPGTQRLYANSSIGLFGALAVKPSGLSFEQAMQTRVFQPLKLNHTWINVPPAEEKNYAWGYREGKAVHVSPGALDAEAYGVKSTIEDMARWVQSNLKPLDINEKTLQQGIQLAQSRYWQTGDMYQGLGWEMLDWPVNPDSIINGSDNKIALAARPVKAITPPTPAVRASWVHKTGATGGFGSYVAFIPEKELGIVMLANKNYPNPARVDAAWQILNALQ
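20 mM phosphate pH 7.0 + 0.01% (detergent screen) or 0.0001% Triton X-100; 5.3 nM AmpC reagent; cpd preinc 15 min RT; nitrocefin (800 uM stock) to start; A480 q20 s × 4 min; Activity was normalised to no-enzyme and no-compound control wells.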
AmpC detergent: inhibitors of E. coli AmpC beta-lactamase with detergent | AmpC hydrolysis of nitrocefin, absorbance 480 nm, 0.01% Triton | Potency, µM (series often up to 114 µM), actives largely listed as inhibitors | 370,000 tested, 0.041% active | P00811; further: nearly all actives have a fitted effect of over 25% in size
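20 mM phosphate pH 7.0 + 0.01% (detergent screen) or 0.0001% Triton X-100; 5.3 nM AmpC reagent; cpd preinc 15 min RT; nitrocefin (800 uM stock) to start; A480 q20 s × 4 min; Activity was normalised to no-enzyme and no-compound control wells.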
VACV Venus inh: inhibitors of vaccinia virus (Venus reporter) | Potency, µM (doses to about 36.5 µM), actives largely listed as inhibitors | Vaccinia virus Venus reporter expression, fluorescence | AID 720580 | 330,000 tested, 0.46% active; calls by dose curve; tested in A549 cells; further: nearly all actives have a fitted effect of over 30% in size
VACV mCherry inh: vaccinia inhibition (mCherry reporter). Potency, µM (highest dose often 36.5 µM), most hits filed as inhibitors. Vaccinia virus mCherry reporter infection, fluorescence. AID 720579. 310,000 tested, 0.63% active; calls by dose curve; tested in A549 cells; further: nearly all actives have a fitted effect of over 35% in size
Hits are given with their value; . = inactive; ? = inconclusive; / = not tested or not shown; [ ] = remark or other dose. Rows were chosen to be rich in hits. Some 1.3% of all compounds tested hit in one or more screens of this group. Unless noted, the call rests on the fitted dose curve; in most records, active means well fitted curve in the direction sought with a large enough effect; inconclusive means small, poorly fitted or top-dose-only effect, or another doubt; inactive means no such curve, though single readings can be large; an effect the other way counts as inactive or inconclusive.

SMILES | SARS PLpro yeast | AmpC inh no detg | AmpC detergent | VACV Venus inh | VACV mCherry inh
CN1CCN(c2cc(N3CCc4ccccc4C3)c(F)cc2[N+](=O)[O-])CC1 | . | . | ? | ? | 10µM
COc1ccc(NC(=O)CN(C)C(=O)c2cc(S(=O)(=O)N(C)C)ccc2N2CCCC2)cc1 | / | . | ? | . | .
CCn1c(C)c(C2=CCN(S(=O)(=O)c3ccccc3)CC2)c2ccccc21 | . | 17.8µM | . | . | .
CC(C)(C)c1ccc(S(=O)(=O)N[C@H]2CC[C@@H](n3cc(C(=O)N4CCCC4)nn3)CC2)cc1 | / | / | / | . | .
CCOP(=O)(Nc1ccc2c(c1)C(=NNC(N)=S)c1ccccc1-2)OCC | / | / | / | ? | 11.2µM
CCN1C/C(=C/c2ccc(N3CCOCC3)cc2)C(=O)/C(=C/c2ccc(N3CCOCC3)cc2)C1 | . | . | . | . | 11µM
COc1ccc(O)c(/C=N/NC(=S)Nc2cccc(S(=O)(=O)N(C)C)c2)c1 | ? | . | ? | ? | 2µM
COC(=O)c1sc(NC(=O)c2cc(-c3ccccc3)nc3ccccc23)c(C#N)c1C | . | . | 56µM | ? | 16µM
Cc1ccc(S(=O)(=O)Nc2ccc3c(c2)C(=O)N([C@H](C)CO)C[C@H](C)[C@@H](CN(C)Cc2ccc(-c4ccccc4)cc2)O3)cc1 | . | . | / | 10µM | ?
O=c1c2c3c(sc2[nH]c(=S)n1Cc1ccco1)CCC3 | . | 20µM | . | . | .
O=C(O)CCCCC1CCSS1 (configuration not stated) | . | 15.8µM | 50.1µM | . | .
Cc1ccc(C(=O)c2ccccc2C(=O)OCC(=O)Nc2cccc([N+](=O)[O-])c2)cc1 | . | . | . | ? | .
COC(=O)[C@@]1(C)[C@H]2C(=O)N(Cc3ccccc3)C(=O)[C@H]2[C@H]2CN=C(SCc3ccccc3)N21 | . | . | / | ? | .
COc1cc(=O)n2c(c1C(=O)N(C)Cc1cscn1)CCN(Cc1c(C)[nH]c3ccccc13)CC2 | / | / | / | . | .
COC(=O)c1ccccc1-c1cc(C)cc2c1OC(CNC(=O)c1ccn(C)n1)C2 (configuration not stated) | / | / | / | . | .
Cc1ccc(NC(=O)/C(=C/c2cccc([N+](=O)[O-])c2)NC(=O)C2CCCCC2)cc1 | . | . | . | . | .
COc1ccc2ccccc2c1/C=N/NC(=O)c1ccccc1F | . | . | ? | . | .
Cc1ncc2c(c1CNC(=O)c1cncs1)CCN(C(=O)c1ccsc1)C2 | / | / | / | . | .
Cc1ccc2nc(NC(=O)Cn3cc4c(n3)CCCCC4)sc2c1 | . | 2.8µM | ? | . | .
O=C(/C=C/c1cn(-c2ccccc2)nc1-c1ccccc1)Nc1ccc(C(=O)O)cc1 | . | . | . | . | .
COc1ccccc1NC(=S)N(CCc1c(C)[nH]c2ccccc12)Cc1cccs1 | . | 40µM | ? | ? | ?
CCOC(=O)CSc1nc2cc(OC)c(OC)cc2cc1C#N | / | / | / | . | .
CCc1ccccc1N1C(=O)NC(=O)/C(=C\c2cc(C)n(C)c2C)C1=O | . | . | . | . | 10µM
Cc1c(C(=O)NCC2CC2)sc2ncnc(NCCN3CCCCC3)c12 | / | / | / | . | .
CCOC(=O)C1CCCN(c2c(NCCCN(CC)c3ccccc3)c(=O)c2=O)C1 (configuration not stated) | . | ? | . | / | /
SMILES | SARS PLpro yeast | AmpC inh no detg | AmpC detergent | VACV Venus inh | VACV mCherry inh
C=C1CCC[C@]2(C)C[C@H]3OC(=O)C(CN4CCCCC4CO)[C@H]3CC12 (some centres not stated) | . | . | . | 2.51µM | 3.16µM
CCc1nc(N)nc(N)c1-c1ccc(Cl)c([N+](=O)[O-])c1 | / | / | / | 0.28µM | .
CN1CCN(C2=C(Cl)C(=O)c3ccccc3C2=O)CC1 | / | / | / | 10µM | ?
Cc1cc(C)c(S(=O)(=O)ON2C(=O)c3ccccc3C2=O)cc1C | . | . | 50µM | . | .
Cn1ccc(C(=O)NCC2CCC3(CCN(Cc4ccc(F)cc4F)CC3)O2)n1 (configuration not stated) | / | / | / | . | .
COc1cc(CN2CCCC(n3cc(C(=O)N4CCCC4)nn3)C2)cc(OC)c1 (configuration not stated) | / | / | / | . | .
Cc1cc(Br)cc(C)c1OCC(=O)Nc1ccc(S(=O)(=O)Nc2ncccn2)cc1 | / | / | . | . | .
Cc1cc(-c2cc(F)cc3c2OC(CNC(=O)CCn2cncn2)C3)ccc1F (configuration not stated) | / | / | / | . | .
CSc1nn(Cc2cccc(Cl)c2)c(N(C(C)=O)C(C)=O)c1S(=O)(=O)c1ccccc1 | / | / | . | ? | ?
COc1cc(/C=C/CN2CCOc3ccc(C(O)c4cccnc4)cc3C2)ccc1O (configuration not stated) | / | / | / | . | .
CC1(C)Cc2c(sc3[nH]c(=S)n(Cc4ccco4)c(=O)c23)CO1 | . | . | . | . | .
COc1ccc(Sc2ccc(-c3nc4cnccn4c3NC3CCCCC3)cc2OC)cc1 | . | . | / | 11µM | ?
COc1ccc2ccccc2c1C1NC(=O)c2ccccc2N1 (configuration not stated) | / | / | / | 5.6µM | ?
O=S(=O)(c1ccccc1)N1CCN(S(=O)(=O)c2ccc(F)cc2)CC1 | . | . | . | / | /
CCc1cccc2c(C(=O)CCl)c[nH]c12 | 13µM | . | . | . | .
C=CCOC(=O)C1=C(C)NC(SCC(=O)Nc2ccc(C)c(Cl)c2)=C(C#N)C1c1ccco1 (configuration not stated) | . | 7.94µM | ? | ? | ?
CC1CC(C)C(=NNC(N)=O)C(C(O)CC2CCC(=O)NC2=O)C1 (configuration not stated) | / | / | / | 7.9µM | ?
CN1CCC(NCCC(c2ccc(F)cc2)c2ccc(Cl)cc2)CC1 (configuration not stated) | . | . | . | 11.2µM | ?
CCC(=O)Nc1nonc1-c1nc2ccccc2n1Cc1ccccc1 | . | . | . | . | .
C[C@H](CO)N1C[C@H](C)[C@@H](CN(C)Cc2ccc(Cl)c(Cl)c2)Oc2c(NC(=O)Cc3ccccc3)cccc2C1=O | . | . | / | ? | 5.6µM
Nc1c2c(nc3sc4c(c13)CCCCC4)CCCC2 | . | . | ? | 10µM | ?
Cc1ccc(-c2csc(N3CCN(CCCn4c(-c5ccncc5)nc5ccccc54)CC3)n2)cc1 | . | . | . | ? | 10µM
S=C(NCc1ccco1)Nc1cc(-c2ccccc2)[nH]n1 | . | 15.8µM | . | . | .
Cc1ccc(NS(=O)(=O)c2ccc3c(c2)NC(=O)CCS3)cc1F | . | . | . | . | ?
COC(=O)C1=C(C)N(Cc2ccccc2)C(=NCCc2cccnc2)N[C@H]1c1ccc(Br)cc1 | . | . | . | 12.6µM | ?
